The whole screen tested about 5,500 compounds, of which about 2,000 (36%) were called active. About 18% were inconclusive and are not listed. Rule as the data show it: active = normalized growth mostly below about 0.91 (no sharp cut-off); inconclusive = no clear call, values can overlap the other calls; inactive = mostly above about 0.92. The list shows a part of the results.
Experiment: chemical genetic growth profiling, strain panel (AID 1159580);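 also: tested at 20 µM; growth read once vehicle control cultures reached saturation at 30 °C; 1 = growth at the plate median or of vehicle wells; lower values mean less growth of the strain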
Conditions: growth OD
[1] = S. cerevisiae deletion strains, locus YAL013W, strain DEP1, active compounds read low
[2] = S. cerevisiae deletion strains, locus YBR229C, strain ROT2, active compounds read low
[3] = S. cerevisiae deletion strains, locus YDL101C, strain DUN1, active compounds read low
[4] = S. cerevisiae deletion strains, locus YDL134C, strain PPH21, active compounds read low
[5] = S. cerevisiae deletion strains, locus YDR150W, strain NUM1, active compounds read low
[6] = S. cerevisiae deletion strains, locus YEL061C, strain CIN8, active compounds read low
[7] = S. cerevisiae deletion strains, locus YGR078C, strain PAC10, active compounds read low
[8] = S. cerevisiae deletion strains, locus YHR030C, strain SLT2, active compounds read low
[9] = S. cerevisiae deletion strains, locus YHR087W, strain rtc3, active compounds read low
[10] = S. cerevisiae deletion strains, locus YJR043C, strain POL32, active compounds read low
[11] = S. cerevisiae deletion strains, locus YJR075W, strain HOC1, active compounds read low
[12] = S. cerevisiae deletion strains, locus YLR039C, strain RIC1, active compounds read low
[13] = S. cerevisiae deletion strains, locus YLR058C, strain SHM2 (second series), active compounds read low
[14] = S. cerevisiae deletion strains, locus YLR085C, strain ARP6, active compounds read low
[15] = S. cerevisiae deletion strains, locus YLR262C, strain YPT6, active compounds read low
[16] = S. cerevisiae deletion strains, locus YML094W, strain GIM5, active compounds read low
[17] = S. cerevisiae deletion strains, locus YMR219W, strain ESC1, active compounds read low
[18] = S. cerevisiae deletion strains, locus YMR263W, strain SAP30, active compounds read low
[19] = S. cerevisiae deletion strains, locus YNL153C, strain GIM3, active compounds read low
[20] = S. cerevisiae deletion strains, locus YNL298W, strain CLA4 (second series), active compounds read low
[21] = S. cerevisiae deletion strains, locus YNL322C, strain KRE1, active compounds read low
[22] = S. cerevisiae deletion strains, locus YNR030W, strain Alg12, active compounds read low
[23] = S. cerevisiae deletion strains, locus YPL055C, strain LGE1, active compounds read low
[24] = S. cerevisiae deletion strains, locus YPL241C, strain CIN2, active compounds read low
[25] = S. cerevisiae deletion strains, locus YPR135W, strain CTF4, active compounds read low

Measured: normalized growth

COC(=O)c1ccccc1CSc1nccc(C(F)(F)F)n1
active: [4] 0.86 | [8] 0.671 | [11] 0.882 | [12] 0.743 | [14] 0.661 | [15] 0.752 | [22] 0.861
inactive: [1] 0.963 | [2] 0.938 | S. cerevisiae deletion strains, locus YCL061C, strain MRC1, active compounds read low 0.956 | [3] 0.978 | [5] 0.939 | [6] 0.917 | [7] 0.927 | S. cerevisiae deletion strains, locus YGR229C, strain SMI1, active compounds read low 0.969 | [9] 0.913 | [10] 0.957 | S. cerevisiae deletion strains, locus YKL190W, strain CNB1, active compounds read low 0.931 | [13] 0.959 | [16] 0.946 | [17] 0.969 | [18] 0.975 | [19] 0.952 | [20] 0.895 | [21] 0.962 | [23] 0.849 | [24] 0.859 | [25] 0.657 | S. cerevisiae strains, strain wild type, active compounds read low 0.926

CCOC(=O)c1cnc2nc(SC)nn2c1N
inactive: [1] 0.997 | [2] 1 | [3] 0.955 | [4] 0.995 | [5] 0.968 | [6] 1 | [7] 0.971 | [8] 0.855 | [9] 0.994 | [10] 0.935 | [11] 0.984 | [12] 1.03 | [13] 0.994 | [14] 0.88 | [15] 1.01 | [16] 0.942 | [17] 0.993 | [18] 0.983 | S. cerevisiae deletion strains, locus YMR307W, strain GAS1, active compounds read low 0.909 | S. cerevisiae deletion strains, locus YNL128W, strain TEP1, active compounds read low 0.988 | [19] 0.956 | [20] 0.968 | [21] 0.998 | [22] 0.982 | [23] 0.942 | [24] 0.982 | [25] 0.894

CCOC(=O)c1cnc2c(c(C)nn2C)c1Sc1nnc(SC)s1
active: S. cerevisiae deletion strains, locus YAR019C, strain CDC15, active compounds read low 0.847 | S. cerevisiae deletion strains, locus YBL105C, strain PKC1, active compounds read low 0.872 | S. cerevisiae deletion strains, locus YBR135W, strain CKS1, active compounds read low 0.874 | S. cerevisiae deletion strains, locus YBR136W, strain MEC1, active compounds read low 0.867 | S. cerevisiae deletion strains, locus YBR160W, strain CDC28, active compounds read low 0.876 | S. cerevisiae deletion strains, locus YDL017W, strain CDC7, active compounds read low 0.875 | S. cerevisiae deletion strains, locus YDL028C, strain MPS1, active compounds read low 0.882 | [3] 0.911 | S. cerevisiae deletion strains, locus YDL132W, strain cdc53, active compounds read low 0.841 | S. cerevisiae deletion strains, locus YDR052C, strain DBF4, active compounds read low 0.89 | S. cerevisiae deletion strains, locus YDR054C, strain cdc34, active compounds read low 0.779 | S. cerevisiae deletion strains, locus YDR226W, strain ADK1, active compounds read low 0.871 | S. cerevisiae deletion strains, locus YER123W, strain YCK3, active compounds read low 0.615 | S. cerevisiae deletion strains, locus YER133W, strain GLC7, active compounds read low 0.657 | S. cerevisiae deletion strains, locus YFL009W, strain cdc4, active compounds read low 0.851 | S. cerevisiae deletion strains, locus YFL029C, strain CAK1, active compounds read low 0.845 | S. cerevisiae deletion strains, locus YFR003C, strain YPI1, active compounds read low 0.887 | S. cerevisiae deletion strains, locus YFR019W, strain FAB1, active compounds read low 0.73 | S. cerevisiae deletion strains, locus YFR028C, strain CDC14, active compounds read low 0.891 | S. cerevisiae deletion strains, locus YGR092W, strain DBF2, active compounds read low 0.431 | [8] 0.565 | S. cerevisiae deletion strains, locus YIL147C, strain SLN1, active compounds read low 0.857 | S. cerevisiae deletion strains, locus YJR016C, strain ILV3, active compounds read low 0.859 | S. cerevisiae deletion strains, locus YJR066W, strain TOR1 (second series), active compounds read low 0.497 | S. cerevisiae deletion strains, locus YKL193C, strain SDS22, active compounds read low 0.859 | S. cerevisiae deletion strains, locus YKL203C, strain TOR2, active compounds read low 0.683 | S. cerevisiae deletion strains, locus YLR113W, strain HOG1, active compounds read low 0.505 | S. cerevisiae deletion strains, locus YLR403W, strain SFP1, active compounds read low 0.549 | S. cerevisiae deletion strains, locus YMR001C, strain CDC5, active compounds read low 0.855 | S. cerevisiae deletion strains, locus YMR277W, strain FCP1, active compounds read low 0.852 | S. cerevisiae deletion strains, locus YNL006W, strain LST8, active compounds read low 0.881 | S. cerevisiae deletion strains, locus YNL161W, strain CBK1, active compounds read low 0.88 | S. cerevisiae deletion strains, locus YNL207W, strain RIO2, active compounds read low 0.844 | S. cerevisiae deletion strains, locus YNL222W, strain SSU72, active compounds read low 0.867 | S. cerevisiae deletion strains, locus YNL307C, strain MCK1 (second series), active compounds read low 0.596 | S. cerevisiae deletion strains, locus YOL078W, strain AVO1, active compounds read low 0.859 | S. cerevisiae deletion strains, locus YOR329C, strain SCD5, active compounds read low 0.872 | S. cerevisiae deletion strains, locus YPL153C, strain RAD53, active compounds read low 0.62 | S. cerevisiae deletion strains, locus YPL209C, strain IPL1, active compounds read low 0.886 | S. cerevisiae deletion strains, locus YPL256C, strain CLN2, active compounds read low 0.789 | S. cerevisiae deletion strains, locus YPR025C, strain CCL1, active compounds read low 0.879 | S. cerevisiae deletion strains, strain TSCII, active compounds read low 0.846
inactive: S. cerevisiae deletion strains, locus YDL108W, strain KIN28, active compounds read low 0.899 | S. cerevisiae deletion strains, locus YDL214C, strain PRR2, active compounds read low 0.796 | S. cerevisiae deletion strains, locus YDR477W, strain SNF1, active compounds read low 0.719 | S. cerevisiae deletion strains, locus YGR040W, strain KSS1, active compounds read low 0.742 | S. cerevisiae deletion strains, locus YGR052W, strain FMP48, active compounds read low 0.847 | S. cerevisiae deletion strains, locus YHR079C, strain IRE1, active compounds read low 0.649 | S. cerevisiae deletion strains, locus YHR082C, strain KSP1, active compounds read low 0.779 | S. cerevisiae deletion strains, locus YHR205W, strain SCH9, active compounds read low 0.744 | S. cerevisiae deletion strains, locus YJL095W, strain BCK1, active compounds read low 0.69 | S. cerevisiae deletion strains, locus YJL128C, strain PBS2, active compounds read low 0.945 | S. cerevisiae deletion strains, locus YJL157C, strain FAR1, active compounds read low 0.739 | S. cerevisiae deletion strains, locus YJR066W, strain TOR1, active compounds read low 0.644 | S. cerevisiae deletion strains, locus YKL048C, strain ELM1, active compounds read low 0.902 | S. cerevisiae deletion strains, locus YKL067W, strain YNK1, active compounds read low 0.821 | S. cerevisiae deletion strains, locus YKL101W, strain HSL1, active compounds read low 0.865 | S. cerevisiae deletion strains, locus YLR133W, strain CKI1, active compounds read low 0.808 | S. cerevisiae deletion strains, locus YML070W, strain DAK1, active compounds read low 0.759 | S. cerevisiae deletion strains, locus YMR205C, strain PFK2 (second series), active compounds read low 0.859 | S. cerevisiae deletion strains, locus YNL020C, strain ARK1, active compounds read low 0.802 | S. cerevisiae deletion strains, locus YNL183C, strain NPR1, active compounds read low 0.715 | S. cerevisiae deletion strains, locus YOL136C, strain PFK27, active compounds read low 0.714 | S. cerevisiae deletion strains, locus YOR061W, strain CKA2, active compounds read low 0.813 | S. cerevisiae deletion strains, locus YOR119C, strain RIO1, active compounds read low 0.77 | S. cerevisiae deletion strains, locus YOR231W, strain MKK1, active compounds read low 0.701 | S. cerevisiae deletion strains, locus YPL031C, strain PHO85, active compounds read low 0.67 | S. cerevisiae deletion strains, locus YPL204W, strain HRR25, active compounds read low 0.667 | S. cerevisiae deletion strains, locus YPR106W, strain ISR1, active compounds read low 0.934 | S. cerevisiae deletion strains, locus YPR111W, strain DBF20, active compounds read low 0.928 | S. cerevisiae deletion strains, strain NNK1, active compounds read low 0.917
